High-throughput results (PubChem)
SUMO1 PPI mod: alters human SUMO1 binding to SIM partners. 0.33% of 360,000 active. inhibition, % at 20 µM. SUMO1 binding to a labelled peptide, TR-FRET, 1 h. AID 602429; in the data active means inhibition above about 37%
Neddylation inh: blocks human cullin neddylation | 0.58% of 360,000 active | inhibition, % at 25 µM | TR-FRET cullin neddylation, biochemical | AID 651699; in the data active means inhibition above about 36%
ATG4B inhibitor: ATG4B (human) cysteine protease inhibition; ATG4B cleavage of LC3-PLA2, NBD-HPC fluorescence, 1 h; Q9Y4P1; 0.51% of 340,000 active; AID 504462; inhibition, % at 8.33 µM
Rin1-Abl PPI inh: human Rin1-Abl interaction inhibition. P00519+Q13671. TR-FRET Rin1/Abl binding, biochemical. AID 588664. 0.4% of 360,000 active. inhibition, % at 7.35 µM; in the data active means inhibition above about 5%, passing the limit was not always enough
Neddyl inh conf: confirmation of human cullin neddylation inhibitors; TR-FRET cullin neddylation biochemical assay; calls only at 25 µM; shares compounds with Neddylation inh; 13% of 1,800 active; AID 652217;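 further: neddylation substrate is the cullin 1 ring ligase complex with SKP2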
Starred values were filed as active, the others as inactive; i = inactive; . = not tested or not shown; + = active, no number. An excerpt weighted towards active compounds, which were near 1.7% of everything screened. Unless noted, no stated cut-off is given here; in the data, active means inhibition above about 40%; inactive means the rest.

SMILES	SUMO1 PPI mod	Neddylation inh	ATG4B inhibitor	Rin1-Abl PPI inh	Neddyl inh conf
COc1ccc2cc(C(=O)N/N=C/c3cc(OC)c(OC)c(OC)c3)[nH]c2c1	2	43*	-7	0	+
CNc1ccc(-c2cccc([N+](=O)[O-])c2)cn1	-30	-36	.	0	.
CC(C)C[C@H]1CN(CCCC[C@H]2CNC(=O)C(=O)N2Cc2ccccc2)C(=O)C(=O)N1CCC1CCCCC1	4	-1	.	.	.
O=C(CSc1nnc(CNC(=O)c2ccccc2F)o1)NC1CCCCC1	38*	-5	-2	0	.
CC1Cn2c(nnc2-c2ccccc2O)S1 (centres undefined)	17	5	6	0	.
O=C(NCc1ccco1)c1ccc(Cn2c(=O)c3sccc3n(Cc3cccc(F)c3)c2=O)cc1	6	-36	-8	5	.
CCNC(=S)N(Cc1cccs1)Cc1cc2cc(OCC)ccc2[nH]c1=O	0	24	-7	-2	.
CCOC(=O)c1ccc(N2N=C(C)/C(=C/C=C/c3ccco3)C2=O)cc1	-5	-1	-4	0	.
CC(C)[N+]1=C2C=CC=CC=C2SC12C([N+](=O)[O-])=CC(=[N+]([O-])[O-])C=C2[N+](=O)[O-] (centres undefined)	-24	44*	-7	2	i
COCCCNC(=O)C(C#N)c1nc2ccccc2nc1N1CCCC1 (centres undefined)	-11	.	-3	0	.
Cc1cc(-c2ccccc2)c2nncn2n1	-20	40*	-2	0	+
COc1ccc2[nH]c(C(=O)N/N=C/c3ccc(O)cc3O)cc2c1	30	48*	22	4	.
C=CCOc1ccccc1CNc1ccc2[nH]c(=O)[nH]c2c1	3	48*	5	2	i
O=C(NNc1nccc(C(F)(F)F)n1)Nc1cccc(Cl)c1	-2	-3	-1	-2	.
C/C(=N\NC(=O)c1cc(Br)ccc1O)c1cccc(NC(=O)c2ccccc2F)c1	15	54*	0	0	i
COc1ccc(Nc2nnc(-c3ccc(C(N)=O)cc3)c3ccccc23)cc1	1	0	5	-1	.
C[C@H]1CN([C@@H](C)CO)C(=O)CCCn2nncc2CO[C@@H]1CN(C)Cc1cccc(C(=O)O)c1	4	9	.	2	.
CCOc1ccccc1NC(=O)CSc1nc2nc(-c3cccs3)cc(C(F)(F)F)c2c(=O)[nH]1	8	33	28	-5	.
O=C(Nc1ccc2nc(-c3ccco3)c(-c3ccco3)nc2c1)N1CCCCCC1	.	.	47*	.	.
O=C(Nc1ccc2c(c1)OCCO2)C1c2ccccc2OCC(=O)N1CCc1c[nH]c2ccccc12 (centres undefined)	7	2	.	.	.
CCCCC[C@H](C)N1C[C@H](COCc2ccccc2)Oc2cc(N3CCC[C@H]3CO)ccc2S1(=O)=O	6	10	.	.	.
CN1CCN(CCNC(=O)c2ccc3nc(-c4ccc(F)cc4)c(-c4ccc(F)cc4)nc3c2)CC1	-33	51*	4	-2	.
CCOC1=C2[C@@H](CN(S(=O)(=O)c3ccc(C)cc3)[C@H]2c2ccccc2F)[C@H]2C(=O)NC(=O)[C@H]2C1	7	0	.	4	.
O=C(c1ccccc1)c1ccc2nc(-c3ccc(NC(=O)c4ccccc4Br)cc3)[nH]c2c1	-3	-5	-9	-3	.
CCCN(CCC)S(=O)(=O)c1ccc(C(=O)Nc2cc3oc4ccccc4c3cc2OC)cc1	0	45*	-2	4	i
SMILES	SUMO1 PPI mod	Neddylation inh	ATG4B inhibitor	Rin1-Abl PPI inh	Neddyl inh conf
COc1ccc(CC(NC(C)=O)C(=O)NC2CCN(c3nc(C)cc(C)c3C#N)CC2)c(OC)c1 (centres undefined)	1	41*	-12	2	i
COc1cc(C(=O)NNC(=S)NC(=O)c2ccc(F)cc2)cc(OC)c1OC	0	35*	3	-6	i
CSc1ccc(NC(=O)C2(C)CCN2C(=O)Cc2ccc(C(C)(C)C)cc2)cc1 (centres undefined)	5	-5	.	1	.
O=c1c[n+]([O-])c2ccccc2n1OCc1c(F)cccc1F	-26	42*	-10	-2	+
Cc1nn(C)cc1C(C)NC(=O)c1cc(COc2c(F)cccc2F)on1 (centres undefined)	-3	3	17	-3	.
N#C/C(=C\c1cccn1S(=O)(=O)c1cccc([N+](=O)[O-])c1)S(=O)(=O)c1ccc(F)cc1	-14	-24	.	-1	.
CCC(C)C(CO)NCCCn1cnc2c(OCc3ccccc3)ncnc21 (centres undefined)	2	1	.	0	.
CCOCCN1CCN(c2c(C)c(C)nc3cc(-c4cc(OC)cc(OC)c4)nn23)CC1	8	45*	-37	-3	i
COCCCNC(=S)N(CCO)Cc1cc2cc3c(cc2[nH]c1=O)OCO3	5	40*	0	1	i
O=C1c2c(O)cccc2Cc2cccc(O)c21	2	-27	14	2	.
Cc1cc(=O)oc2cc(OCC(=O)N3CCCC3)ccc12	-4	48*	1	1	i
